# From the supplement of paper PMC8728848
# The entries come from a sample that favours the strongest signals as a whole.
# Experiments:
# Assay in all cases: glycan array binding signal (z-score within array); higher = stronger binding
# Settings in all cases: glycan notation: IUPAC condensed, linker removed
# [1] = molecular target: Fuc(a1-2)Gal(b1-3)GalNAc(a1-3)[Fuc(a1-2)]Gal(b1-4)GlcNAc
# Method in brief: (§1)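 Glycan array data came from 3228 arrays in the Consortium for Functional Glycomics database, and only arrays with an available protein sequence were kept. Glycan names were put into IUPAC-condensed notation, and columns mapping to the same glycan were averaged. The binding signal is a within-array Z-score, averaged across arrays of one protein sequence run at different concentrations or buffers and across linkers. A negative Z-score can be read as non-binding.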
# [2] = molecular target: Fuc(a1-2)Gal(b1-3)GlcNAc(b1-3)[Gal(b1-4)GlcNAc(b1-6)]Gal(b1-4)Glc
# Method in brief: as §1
# [3] = molecular target: Fuc(a1-2)Gal(b1-3)[Fuc(a1-4)]GlcNAc(b1-3)[Gal(b1-4)GlcNAc(b1-6)]Gal(b1-4)Glc
# Method in brief: as §1
# [4] = molecular target: Fuc(a1-2)Gal(b1-4)Glc6S
# Method in brief: as §1
# [5] = molecular target: Fuc(a1-2)Gal(b1-4)GlcNAc(b1-2)Man(a1-3)[Fuc(a1-2)Gal(b1-4)GlcNAc(b1-2)Man(a1-6)]Man(b1-4)GlcNAc(b1-4)GlcNAc
# Method in brief: as §1
# [6] = molecular target: Fuc(a1-2)Gal(b1-4)GlcNAc(b1-2)[Fuc(a1-2)Gal(b1-4)GlcNAc(b1-4)]Man(a1-3)[Fuc(a1-2)Gal(b1-4)GlcNAc(b1-2)Man(a1-6)]Man(b1-4)GlcNAc(b1-4)GlcNAc
# Method in brief: as §1
# [7] = molecular target: Fuc(a1-2)Gal(b1-4)GlcNAc(b1-3)Gal(b1-4)GlcNAc(b1-2)Man(a1-3)[Fuc(a1-2)Gal(b1-4)GlcNAc(b1-3)Gal(b1-4)GlcNAc(b1-2)Man(a1-6)]Man(b1-4)GlcNAc(b1-4)GlcNAc
# Method in brief: as §1
# [8] = molecular target: Fuc(a1-2)Gal(b1-4)GlcNAc(b1-3)Gal(b1-4)GlcNAc(b1-3)Gal(b1-4)GlcNAc
# Method in brief: as §1
# [9] = molecular target: Fuc(a1-2)Gal(b1-4)GlcNAc(b1-6)GalNAc
# Method in brief: as §1
# [10] = molecular target: Fuc(a1-2)[GalNAc(a1-3)]Gal(b1-4)GlcNAc(b1-3)Gal(b1-4)GlcNAc
# Method in brief: as §1
# [11] = molecular target: Fuc(a1-2)[GalNAc(b1-3)]Gal
# Method in brief: as §1
# [12] = molecular target: Fuc(a1-3)[Gal(b1-4)]Glc6S
# Method in brief: as §1
# [13] = molecular target: Fuc(a1-3)[Gal(b1-4)]GlcNAc
# Method in brief: as §1
# [14] = molecular target: Fuc(a1-3)[Gal3S(b1-4)]GlcNAc6S
# Method in brief: as §1
# [15] = molecular target: Gal(a1-3)[Gal(a1-4)]Gal(b1-4)GlcNAc
# Method in brief: as §1
# [16] = molecular target: Gal(a1-4)Gal(b1-4)Glc
# Method in brief: as §1
# [17] = molecular target: Gal(a1-4)GlcNAc
# Method in brief: as §1
# [18] = molecular target: Gal(a1-6)Glc
# Method in brief: as §1
# [19] = molecular target: Gal(b1-3)GalNAc(b1-4)Gal(b1-4)Glc
# Method in brief: as §1
# [20] = molecular target: Gal(b1-3)GlcNAc
# Method in brief: as §1
# [21] = molecular target: Gal(b1-3)[Fuc(a1-4)]GlcNAc
# Method in brief: as §1
# [22] = molecular target: Gal(b1-3)[Fuc(a1-4)]GlcNAc(b1-3)Gal(b1-3)[Fuc(a1-4)]GlcNAc
# Method in brief: as §1
# [23] = molecular target: Gal(b1-3)[Neu5Ac(a2-6)]GlcNAc(b1-4)Gal(b1-4)Glc
# Method in brief: as §1
# [24] = molecular target: Gal(b1-4)Glc6S
# Method in brief: as §1
# [25] = molecular target: Gal(b1-4)GlcNAc(b1-2)Man(a1-3)[Gal(b1-4)GlcNAc(b1-2)Man(a1-6)][Gal(b1-4)GlcNAc(b1-4)]Man(b1-4)GlcNAc(b1-4)[Fuc(a1-6)]GlcNAc
# Method in brief: as §1
# [26] = molecular target: Gal(b1-4)GlcNAc(b1-3)Gal(b1-4)GlcNAc(b1-2)[Gal(b1-4)GlcNAc(b1-3)Gal(b1-4)GlcNAc(b1-6)]Man(a1-6)[Gal(b1-4)GlcNAc(b1-3)Gal(b1-4)GlcNAc(b1-2)Man(a1-3)]Man(b1-4)GlcNAc(b1-4)[Fuc(a1-6)]GlcNAc
# Method in brief: as §1
# [27] = molecular target: Gal(b1-4)GlcNAc(b1-3)Gal(b1-4)GlcNAc(b1-3)Gal(b1-4)GlcNAc(b1-3)Gal(b1-4)GlcNAc(b1-3)Gal(b1-4)GlcNAc(b1-2)[Gal(b1-4)GlcNAc(b1-3)Gal(b1-4)GlcNAc(b1-3)Gal(b1-4)GlcNAc(b1-3)Gal(b1-4)GlcNAc(b1-3)Gal(b1-4)GlcNAc(b1-6)]Man(a1-6)[Gal(b1-4)GlcNAc(b1-3)Gal(b1-4)GlcNAc(b1-3)Gal(b1-4)GlcNAc(b1-3)Gal(b1-4)GlcNAc(b1-3)Gal(b1-4)GlcNAc(b1-2)Man(a1-3)]Man(b1-4)GlcNAc(b1-4)[Fuc(a1-6)]GlcNAc
# Method in brief: as §1
# [28] = molecular target: Gal4S6S(b1-4)GlcNAc
# Method in brief: as §1
# [29] = molecular target: GalNAc(a1-3)GalNAc(b1-3)Gal(a1-4)Gal(b1-4)GlcNAc
# Method in brief: as §1
# [30] = molecular target: GalNAc(b1-4)GlcNAc(b1-2)Man(a1-3)[GalNAc(b1-4)GlcNAc(b1-2)Man(a1-6)]Man(b1-4)GlcNAc(b1-4)GlcNAc
# Method in brief: as §1
# [31] = molecular target: GalNAc(b1-6)GalNAc
# Method in brief: as §1
# [32] = molecular target: GalNAc6S(b1-4)GlcNAc
# Method in brief: as §1
# [33] = molecular target: Glc(a1-4)Glc(a1-4)Glc(a1-4)Glc
# Method in brief: as §1
# [34] = molecular target: Glc(b1-6)Glc
# Method in brief: as §1
# [35] = molecular target: GlcNAc(a1-4)Gal(b1-3)GlcNAc
# Method in brief: as §1
# [36] = molecular target: GlcNAc(a1-4)Gal(b1-4)GlcNAc(b1-3)Gal(b1-4)[Fuc(a1-3)]GlcNAc(b1-3)Gal(b1-4)[Fuc(a1-3)]GlcNAc
# Method in brief: as §1
# [37] = molecular target: GlcNAc(b1-3)Gal(b1-4)GlcNAc
# Method in brief: as §1
# [38] = molecular target: GlcNAc(b1-3)Gal(b1-4)GlcNAc(b1-2)Man(a1-3)[GlcNAc(b1-3)Gal(b1-4)GlcNAc(b1-2)Man(a1-6)]Man(b1-4)GlcNAc(b1-4)GlcNAc
# Method in brief: as §1
# [39] = molecular target: GlcNAc(b1-3)Gal(b1-4)GlcNAc(b1-3)Gal(b1-4)GlcNAc(b1-2)[GlcNAc(b1-3)Gal(b1-4)GlcNAc(b1-3)Gal(b1-4)GlcNAc(b1-6)]Man(a1-6)[GlcNAc(b1-3)Gal(b1-4)GlcNAc(b1-3)Gal(b1-4)GlcNAc(b1-2)Man(a1-3)]Man(b1-4)GlcNAc(b1-4)[Fuc(a1-6)]GlcNAc
# Method in brief: as §1
# [40] = molecular target: Kdn(a2-3)Gal(b1-3)GalNAc
# Method in brief: as §1
# [41] = molecular target: Neu5Ac(a2-3)Gal(b1-4)GlcNAc(b1-3)Gal(b1-3)GlcNAc
# Method in brief: as §1
# [42] = molecular target: Neu5Ac(a2-3)Gal(b1-4)GlcNAc(b1-3)Gal(b1-4)GlcNAc(b1-2)Man(a1-3)[Neu5Ac(a2-3)Gal(b1-4)GlcNAc(b1-3)Gal(b1-4)GlcNAc(b1-2)Man(a1-6)]Man(b1-4)GlcNAc(b1-4)GlcNAc
# Method in brief: as §1
# [43] = molecular target: Neu5Ac(a2-3)Gal(b1-4)[Fuc(a1-3)]GlcNAc(b1-2)Man
# Method in brief: as §1
# [44] = molecular target: Neu5Ac(a2-3)Gal(b1-4)[Fuc(a1-3)]GlcNAc(b1-3)Gal(b1-4)GlcNAc
# Method in brief: as §1
# [45] = molecular target: Neu5Ac(a2-6)Gal(b1-4)GlcNAc(b1-2)Man(a1-3)[Neu5Ac(a2-3)Gal(b1-4)GlcNAc(b1-2)Man(a1-6)]Man(b1-4)GlcNAc(b1-4)GlcNAc
# Method in brief: as §1
# [46] = molecular target: Neu5Ac(a2-6)Gal(b1-4)GlcNAc6S
# Method in brief: as §1
# [47] = molecular target: Neu5Ac(a2-8)Neu5Ac
# Method in brief: as §1
# [48] = molecular target: Neu5Ac(a2-8)Neu5Ac(a2-8)Neu5Ac
# Method in brief: as §1
# [49] = molecular target: Neu5Ac9Ac(a2-6)Gal(b1-4)GlcNAc
# Method in brief: as §1
# [50] = molecular target: Neu5Gc(a2-3)Gal(b1-4)GlcNAc
# Method in brief: as §1
# [51] = molecular target: Neu5Gc(a2-3)Gal(b1-4)[Fuc(a1-3)]GlcNAc
# Method in brief: as §1
# [52] = molecular target: Neu5Gc(a2-8)Neu5Ac(a2-3)Gal(b1-4)GlcNAc
# Method in brief: as §1
binder,measurement,setting,value
Vd7LysM (Verticillium dahliae) (protein) RRGPEPKYPPAAGTSSYCSYWVDYEGDKSCSRVLEDNVVVLKDFARWNPTVGADCSGIKAGNSYCVEAFGEPEPIEVTTTTRAATTTTQPTATTTTFANGIATPQPTQSGMVTNCNKFHWIAEGVSCSQVISFQKITLADFVKWNPSVKSDCSGMWAGVNVCVGVVGSSTDTAKPTTTAPSNGVVTPQPTQPSMVTNCNKFHWIAKGVTCQQVISYQKISLADFVKWNPSVLSDCSGMWAEVQVCVGVIGSTPTTLATTTTTAGNGVSTPLPTQPGMVTNCAKFHWVAKGVTCNQIYSFQKITLEQFVSYNPTVKSDCSGMQAEVQVCVGLIAGTTPTTTRPPTTTAPGNGVSTPQPTQPGMVTNCAKFHWVAKGVTCNQIYSFQKITLEQFVSFNPTVKSDCTGMQAEVNVCVGLIGGNPTPTQTGNGIATPTPIQPGMVSNCKKFHWIAQGVTCQQVISFQKITLADFVKWNTGVGSDCRTMWAETNVCVGV,glycan array binding signal (z-score),[1],-0.691
same,glycan array binding signal (z-score),[2],-0.772
same,glycan array binding signal (z-score),[3],-1.91
same,glycan array binding signal (z-score),[4],2.67
same,glycan array binding signal (z-score),[5],2.13
same,glycan array binding signal (z-score),[6],-0.492
same,glycan array binding signal (z-score),[7],0.254
same,glycan array binding signal (z-score),[8],3.25
same,glycan array binding signal (z-score),[9],0.512
same,glycan array binding signal (z-score),[10],1.94
same,glycan array binding signal (z-score),[11],0.38
same,glycan array binding signal (z-score),[12],0.721
same,glycan array binding signal (z-score),[13],-0.68
same,glycan array binding signal (z-score),[14],1.04
same,glycan array binding signal (z-score),[15],-0.317
same,glycan array binding signal (z-score),[16],3.04
same,glycan array binding signal (z-score),[17],0.386
same,glycan array binding signal (z-score),[18],-1.58
same,glycan array binding signal (z-score),[19],2.86
same,glycan array binding signal (z-score),[20],-0.186
same,glycan array binding signal (z-score),[21],-0.618
same,glycan array binding signal (z-score),[22],1.63
same,glycan array binding signal (z-score),[23],-0.885
same,glycan array binding signal (z-score),[24],0.592
same,glycan array binding signal (z-score),[25],-0.393
same,glycan array binding signal (z-score),[26],2.56
same,glycan array binding signal (z-score),[27],4.04
same,glycan array binding signal (z-score),[28],0.198
same,glycan array binding signal (z-score),[29],0.706
same,glycan array binding signal (z-score),[30],-1.23
same,glycan array binding signal (z-score),[31],0.192
same,glycan array binding signal (z-score),[32],0.22
same,glycan array binding signal (z-score),[33],0.035
same,glycan array binding signal (z-score),[34],-1.06
same,glycan array binding signal (z-score),[35],-0.658
same,glycan array binding signal (z-score),[36],1.23
same,glycan array binding signal (z-score),[37],0.117
same,glycan array binding signal (z-score),[38],2.67
same,glycan array binding signal (z-score),[39],2.72
same,glycan array binding signal (z-score),[40],3.09
same,glycan array binding signal (z-score),[41],1.03
same,glycan array binding signal (z-score),[42],2.5
same,glycan array binding signal (z-score),[43],-0.307
same,glycan array binding signal (z-score),[44],0.427
same,glycan array binding signal (z-score),[45],0.213
same,glycan array binding signal (z-score),[46],0.8
same,glycan array binding signal (z-score),[47],-0.418
same,glycan array binding signal (z-score),[48],-0.119
same,glycan array binding signal (z-score),[49],2.97
same,glycan array binding signal (z-score),[50],0.306
same,glycan array binding signal (z-score),[51],0.377
same,glycan array binding signal (z-score),[52],-0.354
